Where a name gives a salt, the structure may show the parent alone.
Assays:
Conditions in all cases: treatment time: 24 h
HepG2-GM130-SQSTM1 [1] = test: lowest phenotypically active concentration; higher = less potent
Method in brief: (§1)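 Fifteen reporter lines derived from A549, HepG2 and WPMY1 cells by gene editing, carrying BFP for segmentation plus GFP and RFP/FusionRed markers, were exposed to 0.3, 1, 3 or 9 µM for 24 h in four wells each and imaged live. Live-cell features from each well were normalised to solvent control wells. A well set counted as deviating when ≥3 of 4 wells lay beyond the 95th percentile of control Euclidean distances, and as reproducible when the median replicate Pearson correlation exceeded the 95th percentile of non-replicates. Phenotypic activity was assigned only when both criteria were met.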

A549-ACTB-RAB5A = test: phenotypically active (imaging signature differs from DMSO and reproducible) at any of 0.3-9 uM (binary (1 = active, 0 = inactive)); higher = active
Method in brief: as §1

A549-CANX-COX4 = test: as above
Method in brief: as §1

A549-GM130-SQSTM1 [2] = test: as above
Method in brief: as §1

A549-TP53BP1-CLTA = test: as above
Method in brief: as §1

A549-TUBA1B-RELA = test: as above
Method in brief: as §1

HepG2-ACTB-RAB5A = test: as above
Method in brief: as §1

HepG2-CANX-COX4 [3] = test: as above
Method in brief: as §1

HepG2-GM130-SQSTM1 [4] = test: as above
Method in brief: as §1

HepG2-TP53BP1-CLTA = test: as above
Method in brief: as §1

HepG2-TUBA1B-RELA = test: as above
Method in brief: as §1

WPMY1-ACTB-RAB5A [5] = test: as above
Method in brief: as §1

WPMY1-CANX-COX4 = test: as above
Method in brief: as §1

WPMY1-GM130-SQSTM1 [6] = test: as above
Method in brief: as §1

WPMY1-TP53BP1-CLTA = test: as above
Method in brief: as §1

WPMY1-TUBA1B-RELA = test: as above
Method in brief: as §1

HepG2-CANX-COX4 [7] = test: lowest phenotypically active concentration; higher = less potent
Method in brief: as §1

WPMY1-GM130-SQSTM1 [8] = test: as above
Method in brief: as §1

WPMY1-ACTB-RAB5A [9] = test: as above
Method in brief: as §1

A549-GM130-SQSTM1 [10] = test: as above
Method in brief: as §1

SMILES	lowest phenotypically active concentration (HepG2-GM130-SQSTM1 [1])	phenotypically active (A549-ACTB-RAB5A)	phenotypically active (A549-CANX-COX4)	phenotypically active (A549-GM130-SQSTM1 [2])	phenotypically active (A549-TP53BP1-CLTA)	phenotypically active (A549-TUBA1B-RELA)	phenotypically active (HepG2-ACTB-RAB5A)	phenotypically active (HepG2-CANX-COX4 [3])	phenotypically active (HepG2-GM130-SQSTM1 [4])	phenotypically active (HepG2-TP53BP1-CLTA)	phenotypically active (HepG2-TUBA1B-RELA)	phenotypically active (WPMY1-ACTB-RAB5A [5])	phenotypically active (WPMY1-CANX-COX4)	phenotypically active (WPMY1-GM130-SQSTM1 [6])	phenotypically active (WPMY1-TP53BP1-CLTA)	phenotypically active (WPMY1-TUBA1B-RELA)	lowest phenotypically active concentration (HepG2-CANX-COX4 [7])	lowest phenotypically active concentration (WPMY1-GM130-SQSTM1 [8])	lowest phenotypically active concentration (WPMY1-ACTB-RAB5A [9])	lowest phenotypically active concentration (A549-GM130-SQSTM1 [10])
O=C(/C=C/c1ccc(O)cc1)c1ccc(O)cc1O [Isoliquiritigenin]	9 µM	0 (inactive)	0 (inactive)	0 (inactive)	0 (inactive)	1 (active)	0 (inactive)	0 (inactive)	1 (active)	0 (inactive)	0 (inactive)	0 (inactive)	1 (active)	0 (inactive)	1 (active)	0 (inactive)				
CC1(C)CCC(C)(C)c2cc(C(O)C(=O)Nc3ccc(C(=O)O)cc3F)ccc21 (configuration not stated)		0 (inactive)	0 (inactive)	0 (inactive)	0 (inactive)	0 (inactive)	0 (inactive)	1 (active)	0 (inactive)	0 (inactive)	0 (inactive)	0 (inactive)	0 (inactive)	0 (inactive)	0 (inactive)	0 (inactive)	9 µM			
S=c1[nH]cnc2nc[nH]c12 [mercaptopurine]		0 (inactive)	0 (inactive)	0 (inactive)	0 (inactive)	0 (inactive)	1 (active)	1 (active)	0 (inactive)	0 (inactive)	1 (active)	0 (inactive)	1 (active)	1 (active)	0 (inactive)	1 (active)	9 µM	9 µM		
Nc1ncnc2c1ncn2[C@@H]1O[C@H](CO)[C@@H](O)[C@H]1O [Adenosine]		0 (inactive)	0 (inactive)	0 (inactive)	0 (inactive)	0 (inactive)	1 (active)	0 (inactive)	0 (inactive)	0 (inactive)	0 (inactive)	0 (inactive)	0 (inactive)	0 (inactive)	0 (inactive)	0 (inactive)				
C[C@H](NC(=O)[C@@H](O)c1cc(F)cc(F)c1)C(=O)N[C@@H]1C(=O)N(C)c2ccccc2-c2ccccc21		0 (inactive)	0 (inactive)	0 (inactive)	0 (inactive)	0 (inactive)	0 (inactive)	1 (active)	0 (inactive)	0 (inactive)	0 (inactive)	1 (active)	1 (active)	1 (active)	0 (inactive)	0 (inactive)	1 µM	3 µM	≤ 0.3 µM	
CC(C)N(CCCNC(=O)Nc1ccc(C(C)(C)C)cc1)C[C@H]1O[C@@H](n2cc(Br)c3c(N)ncnc32)[C@H](O)[C@@H]1O	3 µM	0 (inactive)	0 (inactive)	0 (inactive)	1 (active)	0 (inactive)	1 (active)	1 (active)	1 (active)	1 (active)	1 (active)	1 (active)	1 (active)	1 (active)	1 (active)	1 (active)	9 µM	9 µM	3 µM	
CCc1c(C(=O)Nc2cc(S(=O)(=O)N(CC)CC)ccc2O)[nH]c(C)c1C(C)=O		0 (inactive)	0 (inactive)	0 (inactive)	0 (inactive)	0 (inactive)	1 (active)	1 (active)	0 (inactive)	0 (inactive)	0 (inactive)	0 (inactive)	0 (inactive)	1 (active)	0 (inactive)	0 (inactive)	9 µM	9 µM		
CC1=C(/C=C/C(C)=C/C=C/C(C)=C/C(=O)O)C(C)(C)CCC1 [isotretinoin]		0 (inactive)	0 (inactive)	0 (inactive)	0 (inactive)	0 (inactive)	0 (inactive)	1 (active)	0 (inactive)	0 (inactive)	0 (inactive)	0 (inactive)	0 (inactive)	0 (inactive)	1 (active)	0 (inactive)	≤ 0.3 µM			
COCCCOc1ccnc(CS(=O)c2nc3ccccc3[nH]2)c1C (configuration not stated) [rabeprazole]		0 (inactive)	0 (inactive)	0 (inactive)	0 (inactive)	0 (inactive)	1 (active)	0 (inactive)	0 (inactive)	0 (inactive)	1 (active)	0 (inactive)	0 (inactive)	0 (inactive)	0 (inactive)	0 (inactive)				
CC(C)N(CCCNC(=O)Nc1ccc(C(C)(C)C)cc1)C[C@H]1O[C@@H](n2ccc3c(N)ncnc32)[C@H](O)[C@@H]1O	≤ 0.3 µM	0 (inactive)	0 (inactive)	0 (inactive)	0 (inactive)	0 (inactive)	1 (active)	0 (inactive)	1 (active)	1 (active)	1 (active)	0 (inactive)	0 (inactive)	0 (inactive)	0 (inactive)	1 (active)				
CCCc1cc2c(N3CCN(C4=NCC(C)(C)S4)CC3)ncnc2s1 [MI 2 dihydrochloride]	9 µM	0 (inactive)	0 (inactive)	1 (active)	0 (inactive)	0 (inactive)	1 (active)	1 (active)	1 (active)	1 (active)	0 (inactive)	1 (active)	0 (inactive)	1 (active)	0 (inactive)	0 (inactive)	9 µM	9 µM	3 µM	9 µM
COc1cc(-c2cn(C)c(=O)c3cnccc23)c(OC)cc1CN(C)C	9 µM	0 (inactive)	0 (inactive)	0 (inactive)	1 (active)	0 (inactive)	1 (active)	0 (inactive)	1 (active)	0 (inactive)	1 (active)	0 (inactive)	0 (inactive)	0 (inactive)	0 (inactive)	1 (active)				
CO[C@H]1C=CO[C@@]2(C)Oc3c(C)c(O)c4c(O)c(c(/C=N/N5CCN(C)CC5)c(O)c4c3C2=O)NC(=O)C(C)=CC=C[C@H](C)[C@H](O)[C@@H](C)[C@@H](O)[C@@H](C)[C@H](OC(C)=O)[C@@H]1C [Rifampicin]		0 (inactive)	0 (inactive)	1 (active)	0 (inactive)	0 (inactive)	0 (inactive)	1 (active)	0 (inactive)	0 (inactive)	0 (inactive)	0 (inactive)	0 (inactive)	0 (inactive)	0 (inactive)	0 (inactive)	3 µM			9 µM
O=C1NN(c2ccc(F)c(Cl)c2)C(=O)/C1=C\c1ccc([N+](=O)[O-])o1		0 (inactive)	0 (inactive)	1 (active)	0 (inactive)	0 (inactive)	0 (inactive)	0 (inactive)	0 (inactive)	0 (inactive)	0 (inactive)	0 (inactive)	1 (active)	1 (active)	0 (inactive)	0 (inactive)		9 µM		3 µM
O=C(O)[C@H]1CCCC[C@H]1C(=O)N1CCc2ccccc2[C@H]1CN1C(=O)c2ccccc2C1=O	9 µM	0 (inactive)	0 (inactive)	0 (inactive)	0 (inactive)	0 (inactive)	1 (active)	0 (inactive)	1 (active)	0 (inactive)	1 (active)	0 (inactive)	0 (inactive)	0 (inactive)	0 (inactive)	0 (inactive)				
CCOc1nc(NC(=O)Cc2cc(OC)ccc2OC)cc(N)c1C#N		0 (inactive)	0 (inactive)	0 (inactive)	0 (inactive)	1 (active)	0 (inactive)	0 (inactive)	0 (inactive)	0 (inactive)	0 (inactive)	0 (inactive)	0 (inactive)	0 (inactive)	0 (inactive)	0 (inactive)				
O=c1c(O)c(-c2ccc(O)cc2)oc2cc(O)cc(O)c12 [Kaempferol]		0 (inactive)	0 (inactive)	1 (active)	0 (inactive)	0 (inactive)	0 (inactive)	0 (inactive)	0 (inactive)	0 (inactive)	0 (inactive)	0 (inactive)	1 (active)	1 (active)	1 (active)	0 (inactive)		9 µM		9 µM
COc1ccc(CC2c3cc(OC)c(OC)cc3CC[N+]2(C)CCC(=O)OCCCCCOC(=O)CC[N+]2(C)CCc3cc(OC)c(OC)cc3C2Cc2ccc(OC)c(OC)c2)cc1OC (configuration not stated) [Atracurium besilate]	3 µM	0 (inactive)	0 (inactive)	0 (inactive)	0 (inactive)	0 (inactive)	0 (inactive)	1 (active)	1 (active)	0 (inactive)	0 (inactive)	1 (active)	0 (inactive)	1 (active)	0 (inactive)	0 (inactive)	9 µM	9 µM	3 µM	
Cc1cc(C(=O)Nc2cccc(C(=O)Nc3cccc(C(F)(F)F)c3)c2)on1		0 (inactive)	0 (inactive)	0 (inactive)	0 (inactive)	0 (inactive)	0 (inactive)	1 (active)	0 (inactive)	0 (inactive)	0 (inactive)	0 (inactive)	0 (inactive)	0 (inactive)	0 (inactive)	0 (inactive)	1 µM			
O=C(O)COc1ccc(Br)cc1/C=C1\SC(=S)N(Cc2cccnc2)C1=O	3 µM	0 (inactive)	0 (inactive)	1 (active)	0 (inactive)	0 (inactive)	0 (inactive)	0 (inactive)	1 (active)	0 (inactive)	0 (inactive)	0 (inactive)	0 (inactive)	1 (active)	0 (inactive)	0 (inactive)		3 µM		9 µM
CCCCCCCCCCCCC/C=C/[C@H](O)[C@H](N)CO [D-erythro-Sphingosine (synthetic)]		0 (inactive)	0 (inactive)	1 (active)	0 (inactive)	0 (inactive)	0 (inactive)	0 (inactive)	0 (inactive)	0 (inactive)	0 (inactive)	0 (inactive)	0 (inactive)	1 (active)	0 (inactive)	0 (inactive)		9 µM		9 µM
Cc1ccc(-n2sc3ccccc3c2=O)cc1	9 µM	0 (inactive)	0 (inactive)	0 (inactive)	0 (inactive)	0 (inactive)	0 (inactive)	1 (active)	1 (active)	0 (inactive)	0 (inactive)	1 (active)	0 (inactive)	1 (active)	0 (inactive)	0 (inactive)	9 µM	9 µM	9 µM	

From the supplement of paper PMC7411054
